# This is one part of a sample in which the strongest signals are shown more often than they occur.
# Legend:
# Experiment in all cases: glycan array binding signal (z-score within array); higher = stronger binding
# Details in all cases: glycan notation: IUPAC condensed, linker removed
# [1] = molecular target: Fuc(a1-2)Gal(b1-3)GlcNAc(b1-2)Man(a1-3)[Fuc(a1-2)Gal(b1-3)GlcNAc(b1-2)Man(a1-6)]Man(b1-4)GlcNAc(b1-4)GlcNAc
# How it was run: (§1)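 Arrays were curated from the Consortium for Functional Glycomics database, 3228 in total, and kept only where the protein sequence was available. Binding is expressed as a within-array Z-score. This score was averaged across arrays of the same protein sequence at different concentrations or buffers and across linkers, and negative values can be read as non-binding.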
# [2] = molecular target: Fuc(a1-2)Gal(b1-3)GlcNAc(b1-3)[Gal(b1-4)[Fuc(a1-3)]GlcNAc(b1-6)]Gal(b1-4)Glc
# How it was run: as §1
# [3] = molecular target: Fuc(a1-2)Gal(b1-3)[Fuc(a1-4)]GlcNAc(b1-2)Man(a1-3)[Fuc(a1-2)Gal(b1-3)[Fuc(a1-4)]GlcNAc(b1-2)Man(a1-6)]Man(b1-4)GlcNAc(b1-4)GlcNAc
# How it was run: as §1
# [4] = molecular target: Fuc(a1-2)Gal(b1-4)GlcNAc
# How it was run: as §1
# [5] = molecular target: Fuc(a1-2)Gal6S(b1-4)Glc
# How it was run: as §1
# [6] = molecular target: Fuc(a1-2)[Gal(a1-3)]Gal
# How it was run: as §1
# [7] = molecular target: Fuc(a1-2)[Gal(a1-3)]Gal(b1-4)[Fuc(a1-3)]Glc
# How it was run: as §1
# [8] = molecular target: Fuc(a1-2)[GalNAc(a1-3)]Gal(b1-3)GalNAc(a1-3)[Fuc(a1-2)]Gal(b1-4)GlcNAc
# How it was run: as §1
# [9] = molecular target: Fuc(a1-2)[GalNAc(a1-3)]Gal(b1-3)GalNAc(b1-3)Gal(a1-4)Gal(b1-4)Glc
# How it was run: as §1
# [10] = molecular target: Fuc(a1-2)[GalNAc(a1-3)]Gal(b1-4)Glc
# How it was run: as §1
# [11] = molecular target: Fuc(a1-2)[GalNAc(a1-3)]Gal(b1-4)GlcNAc(b1-2)Man(a1-3)[Fuc(a1-2)[GalNAc(a1-3)]Gal(b1-4)GlcNAc(b1-2)Man(a1-6)]Man(b1-4)GlcNAc(b1-4)GlcNAc
# How it was run: as §1
# [12] = molecular target: Fuc(a1-2)[GalNAc(a1-3)]Gal(b1-4)GlcNAc(b1-3)Gal(b1-4)GlcNAc(b1-3)Gal(b1-4)GlcNAc
# How it was run: as §1
# [13] = molecular target: Fuc(a1-2)[GalNAc(a1-3)]Gal(b1-4)GlcNAc(b1-3)[Fuc(a1-2)[GalNAc(a1-3)]Gal(b1-4)GlcNAc(b1-6)]GalNAc
# How it was run: as §1
# [14] = molecular target: Fuc(a1-2)[GalNAc(a1-4)]Gal(b1-4)GlcNAc
# How it was run: as §1
# [15] = molecular target: Fuc(a1-3)[Gal(b1-4)]GlcNAc(b1-4)Gal(b1-4)[Fuc(a1-3)]GlcNAc(b1-4)Gal(b1-4)[Fuc(a1-3)]GlcNAc
# How it was run: as §1
# [16] = molecular target: Gal(a1-4)GlcNAc
# How it was run: as §1
# [17] = molecular target: Gal(b1-2)Gal
# How it was run: as §1
# [18] = molecular target: Gal(b1-3)GalNAc
# How it was run: as §1
# [19] = molecular target: Gal(b1-3)GlcNAc(b1-2)[Gal(b1-3)GlcNAc(b1-6)]Man(a1-6)[Gal(b1-3)GlcNAc(b1-2)Man(a1-3)]Man(b1-4)GlcNAc(b1-4)GlcNAc
# How it was run: as §1
# [20] = molecular target: Gal(b1-3)GlcNAc(b1-6)GalNAc
# How it was run: as §1
# [21] = molecular target: Gal(b1-3)[Neu5Ac(a2-6)]GalNAc
# How it was run: as §1
# [22] = molecular target: Gal(b1-4)Glc
# How it was run: as §1
# [23] = molecular target: Gal(b1-4)GlcNAc(b1-2)Man(a1-3)[Gal(b1-4)GlcNAc(b1-2)Man(a1-6)]Man(b1-4)GlcNAc(b1-4)GlcNAc
# How it was run: as §1
# [24] = molecular target: Gal(b1-4)GlcNAc(b1-2)Man(a1-3)[GlcNAc(b1-4)][Gal(b1-4)GlcNAc(b1-2)Man(a1-6)]Man(b1-4)GlcNAc(b1-4)GlcNAc
# How it was run: as §1
# [25] = molecular target: Gal(b1-4)GlcNAc(b1-2)Man(a1-6)[GlcNAc(b1-2)Man(a1-3)]Man(b1-4)GlcNAc(b1-4)GlcNAc
# How it was run: as §1
# [26] = molecular target: Gal(b1-4)GlcNAc(b1-3)[Gal(b1-4)GlcNAc(b1-6)]Gal(b1-4)GlcNAc
# How it was run: as §1
# [27] = molecular target: Gal3S(b1-4)GlcNAc
# How it was run: as §1
# [28] = molecular target: Gal4S(b1-4)GlcNAc
# How it was run: as §1
# [29] = molecular target: GalNAc(a1-3)Gal
# How it was run: as §1
# [30] = molecular target: GalNAc(a1-3)GalNAc
# How it was run: as §1
# [31] = molecular target: GalNAc(a1-3)GalNAc(b1-3)Gal(a1-4)Gal(b1-4)Glc
# How it was run: as §1
# [32] = molecular target: GalNAc(a1-3)GalNAc(b1-3)Gal(a1-4)Gal(b1-4)GlcNAc
# How it was run: as §1
# [33] = molecular target: GalNAc(b1-3)GalNAc
# How it was run: as §1
# [34] = molecular target: Glc(b1-4)Glc
# How it was run: as §1
# [35] = molecular target: GlcA(b1-6)Gal
# How it was run: as §1
# [36] = molecular target: GlcNAc(a1-3)Gal(b1-4)GlcNAc
# How it was run: as §1
# [37] = molecular target: GlcNAc(a1-4)Gal(b1-4)GlcNAc(b1-3)Gal(b1-4)GlcNAc
# How it was run: as §1
# [38] = molecular target: GlcNAc(a1-4)Gal(b1-4)GlcNAc(b1-3)Gal(b1-4)GlcNAc(b1-3)Gal(b1-4)GlcNAc
# How it was run: as §1
# [39] = molecular target: GlcNAc(a1-6)Gal(b1-4)GlcNAc
# How it was run: as §1
# [40] = molecular target: GlcNAc(b1-3)Gal(b1-4)GlcNAc(b1-3)Gal(b1-4)GlcNAc(b1-2)Man(a1-3)[GlcNAc(b1-3)Gal(b1-4)GlcNAc(b1-3)Gal(b1-4)GlcNAc(b1-2)Man(a1-6)]Man(b1-4)GlcNAc(b1-4)[Fuc(a1-6)]GlcNAc
# How it was run: as §1
# [41] = molecular target: Kdn(a2-3)Gal(b1-3)GalNAc
# How it was run: as §1
# [42] = molecular target: Kdn(a2-3)Gal(b1-4)Glc
# How it was run: as §1
# [43] = molecular target: Kdn(a2-6)Gal(b1-4)GlcNAc
# How it was run: as §1
# [44] = molecular target: Man(a1-2)Man(a1-3)Man
# How it was run: as §1
# [45] = molecular target: Neu5Ac(a2-3)Gal(b1-4)GlcNAc6S
# How it was run: as §1
# [46] = molecular target: Neu5Ac(a2-3)Gal(b1-4)[Fuc(a1-3)]GlcNAc(b1-3)Gal(b1-4)[Fuc(a1-3)]GlcNAc(b1-3)Gal(b1-4)[Fuc(a1-3)]GlcNAc
# How it was run: as §1
# [47] = molecular target: Neu5Ac(a2-6)Gal(b1-4)GlcNAc(b1-2)Man(a1-3)[Man(a1-6)]Man(b1-4)GlcNAc(b1-4)GlcNAc
# How it was run: as §1
# [48] = molecular target: Neu5Ac(a2-6)Gal(b1-4)GlcNAc(b1-2)Man(a1-6)Man(b1-4)GlcNAc(b1-4)GlcNAc
# How it was run: as §1
# [49] = molecular target: Neu5Ac(a2-6)Gal(b1-4)GlcNAc(b1-2)Man(a1-6)[GlcNAc(b1-2)Man(a1-3)]Man(b1-4)GlcNAc(b1-4)GlcNAc
# How it was run: as §1
# [50] = molecular target: Neu5Ac(a2-6)Gal(b1-4)GlcNAc(b1-3)Gal(b1-4)GlcNAc(b1-6)[Gal(b1-3)]GalNAc
# How it was run: as §1
# [51] = molecular target: Neu5Ac(a2-6)Gal(b1-4)GlcNAc(b1-3)Gal(b1-4)[Fuc(a1-3)]GlcNAc(b1-3)Gal(b1-4)[Fuc(a1-3)]GlcNAc
# How it was run: as §1
# [52] = molecular target: Neu5Ac(a2-6)Gal(b1-4)GlcNAc(b1-3)[Neu5Ac(a2-6)Gal(b1-4)GlcNAc(b1-6)]GalNAc
# How it was run: as §1
# [53] = molecular target: Neu5Ac(a2-6)Gal(b1-4)GlcNAc(b1-6)[Gal(b1-3)]GalNAc
# How it was run: as §1
# [54] = molecular target: Neu5Ac(a2-6)GalNAc(b1-4)GlcNAc6S
# How it was run: as §1
# [55] = molecular target: Neu5Ac(a2-8)Neu5Ac(a2-3)Gal(b1-3)GalNAc(b1-4)[Neu5Ac(a2-8)Neu5Ac(a2-3)]Gal(b1-4)Glc
# How it was run: as §1
# [56] = molecular target: Neu5Gc(a2-3)Gal(b1-4)Glc
# How it was run: as §1
binder,measurement,setting,value
"HPAIIITrx (Helix pomatia), Q1KM18 (protein) MLFVTIISLGLLAIVHGQCALKTIAFSAAIDREQTFDANQVVIYDIVITNHGNAYDNSTGLFTAPVDGMYSFQLNLLTIKEKEGWLELVHNGQLKVSVYAKQDSTYDSSSNSVIIKMKEGDRVNVRAHKKSGLFGRDDELYNTFSGHFLSGL",glycan array binding signal (z-score),[1],3.03
same,glycan array binding signal (z-score),[2],-0.143
same,glycan array binding signal (z-score),[3],3.07
same,glycan array binding signal (z-score),[4],-0.3
same,glycan array binding signal (z-score),[5],-0.211
same,glycan array binding signal (z-score),[6],-0.256
same,glycan array binding signal (z-score),[7],-0.413
same,glycan array binding signal (z-score),[8],4.37
same,glycan array binding signal (z-score),[9],3.47
same,glycan array binding signal (z-score),[10],2.02
same,glycan array binding signal (z-score),[11],6.33
same,glycan array binding signal (z-score),[12],2.94
same,glycan array binding signal (z-score),[13],3.2
same,glycan array binding signal (z-score),[14],3.52
same,glycan array binding signal (z-score),[15],-0.564
same,glycan array binding signal (z-score),[16],-0.387
same,glycan array binding signal (z-score),[17],0.163
same,glycan array binding signal (z-score),[18],-0.149
same,glycan array binding signal (z-score),[19],-0.132
same,glycan array binding signal (z-score),[20],-0.368
same,glycan array binding signal (z-score),[21],-0.314
same,glycan array binding signal (z-score),[22],-0.056
same,glycan array binding signal (z-score),[23],-0.38
same,glycan array binding signal (z-score),[24],-0.402
same,glycan array binding signal (z-score),[25],-0.301
same,glycan array binding signal (z-score),[26],-0.21
same,glycan array binding signal (z-score),[27],-0.024
same,glycan array binding signal (z-score),[28],-0.358
same,glycan array binding signal (z-score),[29],2.5
same,glycan array binding signal (z-score),[30],3.35
same,glycan array binding signal (z-score),[31],5.39
same,glycan array binding signal (z-score),[32],4.56
same,glycan array binding signal (z-score),[33],-0.254
same,glycan array binding signal (z-score),[34],-0.122
same,glycan array binding signal (z-score),[35],-0.196
same,glycan array binding signal (z-score),[36],0.416
same,glycan array binding signal (z-score),[37],1.69
same,glycan array binding signal (z-score),[38],2.06
same,glycan array binding signal (z-score),[39],-0.341
same,glycan array binding signal (z-score),[40],-0.228
same,glycan array binding signal (z-score),[41],-0.152
same,glycan array binding signal (z-score),[42],0.214
same,glycan array binding signal (z-score),[43],-0.263
same,glycan array binding signal (z-score),[44],-0.321
same,glycan array binding signal (z-score),[45],-0.337
same,glycan array binding signal (z-score),[46],0.089
same,glycan array binding signal (z-score),[47],-0.533
same,glycan array binding signal (z-score),[48],-0.31
same,glycan array binding signal (z-score),[49],-0.492
same,glycan array binding signal (z-score),[50],-0.292
same,glycan array binding signal (z-score),[51],-0.392
same,glycan array binding signal (z-score),[52],-0.408
same,glycan array binding signal (z-score),[53],-0.3
same,glycan array binding signal (z-score),[54],-0.278
same,glycan array binding signal (z-score),[55],-0.38
same,glycan array binding signal (z-score),[56],-0.237

# Source: the supplement of paper PMC8728848
